# Results published in article PMC5540273 (PLoS ONE, 2017).
# Legend:
# Conditions in all cases: concentration: 1 μM,replicates: in singlicate; n = 1
# PIP5K1A = system: PIP5K1A
# PIP5K1C = system: PIP5K1C
# PIP5K2B = system: PIP5K2B
# PIP5K2C = system: T1, PIP5K2C
# T1 construct: gene PIP4K2C
# PKAC-alpha = system: T2, PKAC-alpha
# T2 construct: gene PRKACA
# PKAC-beta = system: T3, PKAC-beta
# T3 construct: gene PRKACB
# PKMYT1 = system: PKMYT1
# PKN1 = system: PKN1
# PKN2 = system: PKN2
# PLK2 = system: PLK2
# PLK4 = system: PLK4
# PRKCD = system: PRKCD
# PRKCE = system: PRKCE
# PRKCH = system: PRKCH
# PRKCI = system: PRKCI
# PRKCQ = system: PRKCQ
# PRKD1 = system: PRKD1
# PRKD2 = system: PRKD2
# PLK1 = system: PLK1
# PLK3 = system: PLK3
# 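Further: KINOMEscan kinase panel screen.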
SMILES,%Inh (PIP5K1A),%Inh (PIP5K1C),%Inh (PIP5K2B),%Inh (PIP5K2C),%Inh (PKAC-alpha),%Inh (PKAC-beta),%Inh (PKMYT1),%Inh (PKN1),%Inh (PKN2),%Inh (PLK2),%Inh (PLK4),%Inh (PRKCD),%Inh (PRKCE),%Inh (PRKCH),%Inh (PRKCI),%Inh (PRKCQ),%Inh (PRKD1),%Inh (PRKD2),%Inh (PLK1),%Inh (PLK3)
C[C@@H](Oc1cc(-n2cnc3cc(-c4cnn(C)c4)ccc32)sc1C(N)=O)c1ccccc1Cl [GSK580432],0%,38%,37%,3%,2%,0%,15%,0%,72%,99.5%,64%,23%,1%,0%,46%,35%,0%,0%,–,–
Cc1nnc(-c2ccc3occ(-c4ccc(S(C)=O)cc4)c3n2)o1 (stereo not shown),9%,10%,0%,43%,0%,0%,64%,0%,0%,0%,0%,0%,0%,4%,0%,0%,22%,0%,0%,0%
COc1cccc(CNC(=O)NC2CCN(c3ccnc(Nc4cc(OC)c(OC)c(OC)c4)n3)C2)c1 (stereo not shown) [GSK1379765],52%,68%,14%,90.3%,0%,0%,8%,36%,0%,0%,43%,0%,17%,12%,31%,37%,0%,3%,0%,0%
O=c1[nH]cc(-c2ccc(O)cc2)c2sc(-c3ccncc3)cc12 [GSK1033723],0%,65%,19%,27%,0%,0%,8%,0%,0%,0%,0%,0%,21%,0%,33%,19%,0%,0%,13%,0%
COC(=O)c1cccc(NC(=O)NC2CCN(c3ccnc(Nc4cc(OC)c(OC)c(OC)c4)n3)C2)c1 (stereo not shown) [GSK1379767],22%,64%,10%,90.7%,0%,0%,6%,7%,0%,0%,38%,0%,18%,7%,19%,0%,0%,5%,8%,0%
COc1cc2nccc(Nc3ccc(Oc4ccccc4)cc3)c2cc1OC.Cl [GI261656],10%,56%,46%,31%,0%,0%,0%,0%,0%,0%,15%,0%,0%,1%,0%,0%,0%,0%,0%,0%
COc1cc2c(Nc3ccc(NC(=O)c4ccccc4)cc3)ncnc2cc1OCCCN1CCOCC1 [GSK301329],0%,27%,14%,0%,3%,14%,1%,0%,0%,0%,36%,6%,0%,0%,0%,9%,0%,4%,0%,0%
C[C@@H]1CNc2c(sc3ccc4nc(-c5ccncc5)ccc4c23)C(=O)N1,30%,11%,0%,0%,0%,27%,7%,7%,15%,1%,92.7%,22%,65%,0%,0%,8%,49%,12%,0%,8%
CN(c1cccc(CNc2nc(Nc3ccc4c(c3)CC(=O)N4)ncc2C(F)(F)F)c1)S(C)(=O)=O,45%,45%,90.9%,46%,0%,0%,5%,77%,19%,70%,89%,27%,16%,0%,22%,38%,27%,39%,0%,69%
CCn1c(-c2nonc2N)nc2cncc(CNC3CCNCC3)c21.Cl [SB-747651],0%,25%,0%,22%,85%,83%,3%,39%,0%,0%,0%,77%,66%,89%,10%,43%,0%,0%,0%,0%
CSc1nccc(-c2c(-c3ccc(F)cc3)ncn2CCCN2CCOCC2)n1.Cl [SB-217146],0%,0%,0%,0%,14%,19%,0%,0%,0%,28%,5%,8%,38%,0%,14%,0%,0%,1%,33%,44%
CC(C(=O)NC1CCN(c2ccnc(Nc3ccc(F)cc3)n2)C1)c1ccc(Cl)cc1 (stereo not shown) [GSK1379713],21%,0%,1%,4%,0%,6%,0%,4%,0%,0%,0%,0%,3%,8%,11%,21%,0%,0%,0%,0%
COc1cc2ncn(-c3cc(OCC4CCCCC4)c(C(N)=O)s3)c2cc1OC [GSK204559],0%,61%,12%,11%,9%,0%,2%,24%,0%,99.3%,4%,24%,0%,30%,0%,32%,0%,0%,–,99.3%
COC(=O)Nc1nc2cc(Oc3ccc(NC(=O)Nc4cc(C(F)(F)F)ccc4Cl)cc3)ccc2[nH]1.Cl [GW697465],56%,63%,15%,53%,0%,0%,0%,0%,0%,0%,0%,0%,11%,7%,0%,6%,0%,1%,0%,0%
